We go through 99 compounds from PubChem BioAssay AID624297 (National Center for Advancing Translational Sciences (NCATS), 2012).

About 6,200 (1.8%) of roughly 340,000 compounds were called active. Where a call stands in place of a potency, no number is given. Inconclusive results (about 10%) are left out. The sample holds actives, similar compounds and a random draw of the others, so the mix is not that of the screen. Calls follow the shape of the dose curve; as a rule, active = well fitted activation curve with a large enough effect; inconclusive = small, poorly fitted or top-dose-only effect; inactive = no such curve, though single readings can be large or run the other way.
Potency is read from the fitted curve at half-maximal effect.

This experiment is described as follows: A quantitative high throughput screen for small molecules that induce DNA re-replication in SW480 colon adenocarcinoma cells. Also: nearly all actives have a fitted effect of over 55% in size. The note with it: Hoechst DNA content imaging, 48 h; series mostly up to 46.1 µM. The essentials:
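SW480 cells exposed to compounds for 48 hr at 37 C, 5% CO2, then Hoechst-stained 40 min. Nuclear DNA content imaged by fluorescence scanning (405 nm excitation, 500-530 nm emission); re-replication scored as increased high-intensity nuclei.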
With `CCN(CC)CCCC(C)n1c2nc(=O)[nH]c(=O)c-2nc2cc(Cl)ccc21` (centres undefined), the Potency was 11.6 µM (active).
In the case of `O=C(O)c1ccc(Cn2cnc3c(=S)nc[nH]c32)cc1`, the Potency result was “inactive”.
Take `COc1ccccc1C(=O)COC(=O)COc1ccc(C#N)cc1`: the Potency entry was “inactive”.
`C=CCn1c(SCc2ccccc2)nc2c1c(=O)[nH]c(=O)n2C`: the Potency entry was “inactive”.
For the compound `CN(Cc1ccccc1)C(=O)COC(=O)/C=C/c1ccc2c(c1)OCO2`, the Potency entry is “inactive”.
Consider `O=C(Nc1nnc(Cc2ccc(Cl)cc2)s1)c1ccncc1`, for which the Potency entry was “inactive”.
As for `Cc1cc(C)c(C=NNc2nc3c([nH]2)c(=O)n(C)c(=O)n3C)c(C)c1`, the Potency entry was “inactive”.
Still for that read-out and setting: with `Cc1ccc(C(=O)CNc2ccc(F)cc2)cc1` the entry was “inactive”.
As to `O=C(CC1Sc2ccccc2NC1=O)NNc1ccc(Cl)c(Cl)c1` (centres undefined), the Potency entry was “inactive”.
Turning to `CCOC(=O)c1c(C)[nH]c2c1-c1ccccc1C(=O)C2=O`, the Potency was 5.17 µM (active).
As for `COc1cc(C(=O)CCc2ccc3c(c2)OCO3)cc(OC)c1OC`, the Potency result was “inactive”.
With `CC1=C(C)CC(C(=O)NNC(=O)c2ccccc2O)C(C(=O)O)C1` (centres undefined), the Potency entry is “inactive”.
`COc1ccc(S(=O)(=O)N2C[C@H]3CON(C)[C@H]3C[C@H]2c2cccc(Br)c2)cc1`: the re-replication activation was -5.21% [at 9.22 µM] (inactive).
For `Cc1cccc(N(C)C(=O)c2cc3c(=O)[nH]c4ccc(C)cc4c3s2)c1`, the Potency was 9.2 µM (active).
In the case of `CC(C)(C)OC(=O)C1=C(CO)CS[C@@H]2[C@H](NC(=O)Cc3ccccc3)C(=O)N12`, the Potency entry is “inactive”.
Take `COc1ccc(Nc2nnc(C)c3ccccc23)cc1`: the Potency entry was “inactive”.
As to `COC(=O)c1c(NC(=O)C2CC(C)=C(C)CC2C(=O)O)sc2c1CCCCC2` (centres undefined), the Potency entry was “inactive”.
Still for that read-out and setting: the value for `Cc1cccc2cc3c(N)c(C(=O)N4CCCc5ccccc54)sc3nc12` was 5.17 µM (active).
On to `O=C(COC(=O)c1ccncc1)Nc1ccc2c(c1)OCO2`, for which the Potency entry is “inactive”.
Same read-out and setting: the value for `COc1ccccc1CC(=O)Nc1ccc(F)cc1F` was “inactive”.
As to `O=C(C(=O)N1CCc2ccccc2C1)N1CCc2ccccc2C1`, the Potency result is “inactive”.
As to `COc1ccc(CC(=O)Nc2ccc(C(=O)NC(C)(C)C)cc2)cc1`, the Potency entry is “inactive”.
In the case of `CNC(=O)COC(=O)c1cc(-c2ccc(OC)cc2)nc2ccccc12`, the Potency entry is “inactive”.
`Oc1[nH]c2ccccc2c1N=Nc1c(F)c(F)c(F)c(F)c1F`: the Potency result was “inactive”.
As for `O=C(NCCCn1ccnc1)c1cc(-c2ccccc2)on1`, the Potency was 7.31 µM (active).
For `COc1cc(C2/C(=C(\O)c3ccc4c(c3)CC(C)O4)C(=O)C(=O)N2Cc2ccco2)ccc1O` (centres undefined), the Potency is 0.517 µM (active).
In the case of `CCOC(=O)c1cnc2sccn2c1=O`, the Potency is 14.6 µM (active).
Regarding `O=C1Cc2cc(S(=O)(=O)Nc3cccc(F)c3)ccc2N1`, the Potency result was “inactive”.
`N#Cc1cccc(NC(=O)COC(=O)c2ccccc2C(=O)c2ccc(Cl)c([N+](=O)[O-])c2)c1`: the Potency result was “inactive”.
Consider `CC[C@]12c3[nH]c4cc(CCC(=O)N(C)C)ccc4c3CCN1C(=O)[C@@H](CC(=O)NCC13CC4CC(CC(C4)C1)C3)C[C@@H]2C(=O)N1CCN(C(=O)C2CC2)CC1`, for which the re-replication activation was -2.17% [at 9.22 µM] (inactive).
Consider `Cn1c(=O)[nH]c2c(c(C(=O)O)nn2C)c1=O`, for which the Potency result is “inactive”.
As for `CC[C@]12c3[nH]c4cc(CCC(=O)N(C)C)ccc4c3CCN1C(=O)[C@@H](CC(=O)NCc1ccco1)C[C@@H]2C(=O)N1CCN(C(=O)c2ccco2)CC1`, the Potency entry is “inactive”.
Regarding `CC(=O)N(O)CCCCCNC(=O)CCC(=O)N(O)CCCCCNC(=O)CCC(=O)N(O)CCCCCNC(=O)CCC(=O)O`, the Potency result was “inactive”.
Same read-out and setting: with `CCOc1ccc(N/C=C/C(=O)c2cc(OC)c(OC)c(OC)c2)cc1` the figure was 0.58 µM (active); with `COc1ccc(C2CC(c3cccs3)=NN2C(=O)CCC(=O)O)cc1OC` (centres undefined), “inactive”.
As to `O=C(O)C1C2C=CC(O2)C1C(=O)Nc1ccccn1` (centres undefined), the Potency result is “inactive”.
On to `CCN(CC)S(=O)(=O)c1ccc(N2CCOCC2)c(NC(=O)c2ccc(=O)n(C)n2)c1`, for which the Potency result was “inactive”.
For the compound `CCOC(=O)N1CCN(C(=O)c2ccccc2N(Cc2ccccc2)S(=O)(=O)c2ccc(OC)cc2)CC1`, the Potency is 14.6 µM (active).
Turning to `O=C(NCC1CCCCC1)NCC1CCCCC1`, the Potency result was “inactive”.
On to `CC1=CC(C)(C)Nc2ccc(OC(=O)CN3C(=O)C4CCCCC4C3=O)cc21` (centres undefined), for which the Potency was 20.6 µM (active).
For the compound `COc1cccc(/C=N/NC(=O)c2[nH]nc3c2CCc2ccccc2-3)c1O`, the Potency was 3.26 µM (active).
On to `CC(CN1CCCCC1)c1ccccc1` (centres undefined), for which the Potency is 5.8 µM (active).
Consider `CC(C)(C)OC(=O)c1c(N)n(CCCN2CCCC2=O)c2nc3ccccc3nc12`, for which the Potency result is “inactive”.
`Cc1ccc(C(=O)CSc2ccccc2C(=O)O)cc1`: the Potency entry is “inactive”.
On to `Cc1ccc(NC(=O)COC(=O)C2CC2)cc1S(=O)(=O)N1CCOCC1`, for which the Potency result was “inactive”.
As to `COc1ccc(/C=N/NC(=O)C2CC2)c(OC)c1OC`, the Potency entry was “inactive”.
Take `Cc1c(NS(=O)(=O)c2cccc(C(=O)Nc3ccc(SC(F)F)cc3)c2)c(=O)n(-c2ccccc2)n1C`: the Potency entry is “inactive”.
For the compound `O=C1/C(=C\c2cccnc2)CN(Cc2ccccc2)C/C1=C\c1cccnc1`, the Potency was 0.13 µM (active).
Consider `Cn1c(=S)sc2ccc3ccccc3c21`, for which the Potency entry was “inactive”.
Regarding `O=C1NC[C@@H](c2ccccc2)OC(=O)[C@H](Cc2ccc(F)cc2)CC/C=C/C[C@H]1CC(=O)N(CCO)Cc1ccccc1`, the Potency entry is “inactive”.
Regarding `COc1ccc(/C=C/C(=O)Nc2cccnc2)cc1OC`, the Potency entry was “inactive”.
For the compound `CC1CCCCC1NC(=O)Cn1cnc2c1c(=O)n(C)c(=O)n2C` (centres undefined), the Potency entry is “inactive”.
Regarding `CSCCC(NC(=O)c1ccccc1)C(=O)N1CCN(Cc2ccc(Cl)cc2)CC1` (centres undefined), the Potency entry was “inactive”.
With `CCC(=O)Nc1sc(C(=O)N2CCCCC2)c(C)c1C#N`, the Potency result was “inactive”.
Take `O=C(CC1NCCNC1=O)Nc1ccc(Oc2ccccc2)cc1` (centres undefined): the Potency result is “inactive”.
`O=C(CNC(=O)c1ccco1)NNC(=O)c1ccc(Br)cc1`: the Potency result was “inactive”.
For `COc1ccc(NC(=O)Nc2ccc3c(c2)C(=O)N([C@H](C)CO)C[C@H](C)[C@@H](CN(C)C(=O)Nc2ccc4c(c2)OCO4)O3)cc1`, the Potency entry was “inactive”.
Regarding `COc1ccccc1N1CCN(C(=O)c2cc(=O)c3cc(C)ccc3o2)CC1`, the Potency entry is “inactive”.
As to `CN(c1ccccc1)S(=O)(=O)c1ccc(C(=O)N2CCN(c3ccccc3Cl)CC2)cc1`, the Potency result is “inactive”.
As for `CCOc1ccc(C(=O)Nc2cc(OC)ccc2OC)cc1`, the Potency entry is “inactive”.
Take `Cc1ccc2c(c1)C1C[N+](C)(CC(=O)c3ccccc3)CCC1N2C(=O)c1ccccc1Cl` (centres undefined): the Potency entry was “inactive”.
As to `c1ccc2c(c1)OC1OC2Oc2ccccc21`, the Potency result is “inactive”.
Still for that read-out and setting: with `COc1ccc(C)cc1NC(=O)CN1c2cccc3cccc(c23)S1(=O)=O` the entry was “inactive”.
With `COc1ccc2oc(N)nc2c1`, the Potency entry was “inactive”.
As for `O=C(COC(=O)Cc1ccc([N+](=O)[O-])cc1)NC1CCCCCC1`, the Potency result was “inactive”.
The same measure, in the same setting: the value for `Cc1cc(=O)oc2cc(OCCC[n+]3ccccc3)ccc12` was “inactive”.
In the case of `CCN(C(=O)COC(=O)c1ccccc1O)c1cccc2ccccc12`, the Potency entry is “inactive”.
Take `C=CCC[C@@H](Cc1ccc(F)cc1)C(=O)OC[C@@H](C)NC(=O)[C@H](CC=C)CC(=O)N(CCO)Cc1ccccc1`: the Potency result was “inactive”.
In the case of `Cc1c(NC(=O)c2cccnc2)c(=O)n(-c2ccccc2)n1C`, the Potency entry is “inactive”.
Same read-out and setting: with `Cc1[nH]c(=O)c(C(=O)/C=C/c2ccccc2)c2c1CCCC2` the figure was 20.6 µM (active).
Still for that read-out and setting: with `O=C(CN1C(=O)/C(=C\c2ccccc2F)SC1=S)Nc1nc2ccccc2s1` the entry was “inactive”; with `COc1ccc(CS(=O)/C(Cl)=C(/Cl)C(=O)Nc2ccc(OC)nc2)cc1` (centres undefined), 0.259 µM (active); with `O=C(Nc1cccc(S(=O)(=O)N2CCCC2)c1)c1cncc(Br)c1`, “inactive”.
As for `CC(C)N(C(=O)[C@H]1C[C@H](CC(=O)NCCC2=CCCCC2)C(=O)N2CCc3c([nH]c4cc(CCC(=O)N(C)C)ccc34)[C@]12C)C(C)C`, the Potency entry is “inactive”.
With `CC(C)(C)S(=O)(=O)N1Cc2cc(CO)cc(CCO)c2[C@H]1CCO`, the Potency entry was “inactive”.
On to `Cn1cncc1C#Cc1c(-c2ccsc2)sc2ccccc12`, for which the Potency entry was “inactive”.
Regarding `CCOc1ccc2ccccc2c1/C=N/NC(=O)c1c(C)cc(C)[nH]c1=O`, the Potency was 23.1 µM (active).
In the case of `Cc1cc(N2CCN(c3ccccc3)CC2)nc(N2CCOCC2)n1`, the Potency result was “inactive”.
For `O=C1C(Cl)=C(Oc2ccccc2)C(=O)c2ccccc21`, the Potency was 2.06 µM (active).
As for `S=c1[nH]nc(-c2cccs2)n1/N=C/c1cccs1`, the Potency result is “inactive”.
Same read-out and setting: with `Cc1ccc(C)c(N2CCN(C(=O)CCc3nc(-c4cccc(C(F)(F)F)c4)no3)CC2)c1` the entry was “inactive”.
Take `Cc1ccc(S(=O)(=O)N2CCN(C(=O)COC(=O)/C=C/c3cccc(Cl)c3)CC2)c(C)c1`: the Potency result is “inactive”.
Same read-out and setting: with `N#CC(Cc1cc2ccccc2n1S(=O)(=O)c1ccccc1)OCc1ccccc1` (centres undefined) the entry was “inactive”; with `C=CCC[C@H](Cc1ccc(F)cc1)C(=O)OC[C@@H](NC(=O)[C@@H](CC=C)CC(=O)N[C@H](CO)Cc1ccccc1)C(C)(C)C`, “inactive”; with `CN(C)c1ccc(/C=N/Nc2cc(N3CCOCC3)nc(N3CCOCC3)n2)cc1`, “inactive”.
The same measure, in the same setting: the value for `O=C(NCCC1CCCCN1S(=O)(=O)c1ccc(F)cc1)C(=O)NC1CC1` (centres undefined) was “inactive”; that for `O=C(Nc1ccc(Sc2ccc(Br)cc2)cc1)c1ccco1` was “inactive”.
Regarding `CC1C(=O)N(Cc2ccccc2)c2ccccc2N1C(=O)c1ccccc1` (centres undefined), the Potency entry was “inactive”.
Consider `CN(C)C(=O)CCc1ccc2c3c([nH]c2c1)[C@]1(CCC2CCCC2)[C@@H](C(=O)N2CCOCC2)C[C@H](CC(=O)NCc2ccco2)C(=O)N1CC3`, for which the re-replication activation was 19.7% [at 9.22 µM] (inactive).
`Cc1cccc(Nc2nc(-c3ccccc3)cs2)n1`: the Potency result was “inactive”.
For `CC(C)c1nc2ccc(C(=O)O)cc2[nH]1`, the Potency entry is “inactive”.
For the compound `CC[C@]1(C(=O)OC)[C@H]2C(=O)N(Cc3ccccc3)C(=O)[C@H]2[C@H]2CN=C(SCc3ccccc3)N21`, the Potency entry is “inactive”.
Take `CN1CN(C)c2ccc([N+](=O)[O-])c3cccc1c23`: the Potency result is “inactive”.
Still for that read-out and setting: the value for `NC(CSC1(c2ccccc2)c2ccccc2-c2ccccc21)C(=O)O` (centres undefined) was “inactive”; that for `COC(=O)c1cc(C)sc1NC(=O)CC1Nc2ccccc2NC1=O` (centres undefined) was “inactive”.
On the same count and under the same terms, with `O=C(/C=C/c1cccc(C(F)(F)F)c1)N1CCN(c2ccccn2)CC1` the figure was 4.61 µM (active); with `COc1ccc(NC(=O)CSc2nc3ccccc3c(=O)n2C)cc1`, “inactive”.
As for `O=C(Nc1ccc(S(=O)(=O)N2CCOCC2)cc1)C1CCN(S(=O)(=O)c2ccc(Cl)cc2)CC1`, the Potency result was “inactive”.
The same measure, in the same setting: the value for `CCCC1=Nc2cc(C(=O)NCc3ccco3)ccc2Sc2ccccc21` was 5.17 µM (active).
